# Where “and” joins values, the source holds several entries; their conditions need not be identical. Equal entries are not always repeated. The campaign covered roughly 5,500 compounds. About 2,000 (36%) were called active. About 18% were inconclusive and are not listed. No stated cut-off is given here; in the data, active means normalized growth mostly below about 0.91 (no sharp cut-off); inconclusive means no clear call, values can overlap the other calls; inactive means mostly above about 0.92. The list shows a part of the results.
# Assay: chemical genetic growth profiling, strain panel (AID 1159580);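 further: tested at 20 µM; growth read once vehicle control cultures reached saturation at 30 °C; 1 = growth at the plate median or of vehicle wells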
# Details: S. cerevisiae deletion strains, growth OD
smiles,measurement,setting,value
COc1ccc2c(c1)CCC1C2CC[C@@]2(C)C1CC[C@@H]2O (some centres not stated),normalized growth,"locus YAL013W, strain DEP1, stronger effect = lower value",0.82 (active)
same,normalized growth,"locus YAL021C, strain ccr4, stronger effect = lower value",0.959 (inactive)
same,normalized growth,"locus YAL026C, strain drs2, stronger effect = lower value",0.682 (active)
same,normalized growth,"locus YAL030W, strain snc1, stronger effect = lower value",0.959 (inactive)
same,normalized growth,"locus YBL061C, strain skt5, stronger effect = lower value",0.889 (active)
same,normalized growth,"locus YBR009C, strain hhf1, stronger effect = lower value",0.76 (active)
same,normalized growth,"locus YBR021W, strain FUR4, stronger effect = lower value",1.04 (inactive)
same,normalized growth,"locus YBR023C, strain chs3, stronger effect = lower value",0.852 (active)
same,normalized growth,"locus YBR171W, strain sec66, stronger effect = lower value",0.94 (inactive)
same,normalized growth,"locus YBR229C, strain ROT2, stronger effect = lower value",0.982 (inactive)
same,normalized growth,"locus YBR231C, strain swc5, stronger effect = lower value",0.978 (inactive)
same,normalized growth,"locus YBR279W, strain paf1, stronger effect = lower value",0.884 (active)
same,normalized growth,"locus YCL011C, strain gbp2, stronger effect = lower value",0.813 (active)
same,normalized growth,"locus YCL016C, strain dcc1, stronger effect = lower value",0.862 (active)
same,normalized growth,"locus YCL029C, strain bik1, stronger effect = lower value",0.884 (active)
same,normalized growth,"locus YCL061C, strain MRC1, stronger effect = lower value",0.854 (active)
same,normalized growth,"locus YCL069W, strain vba3, stronger effect = lower value",0.898 (active)
same,normalized growth,"locus YCR088W, strain abp1, stronger effect = lower value",0.937 (inactive)
same,normalized growth,"locus YDL005C, strain med2, stronger effect = lower value",0.983 (inactive)
same,normalized growth,"locus YDL035C, strain GPR1, stronger effect = lower value",0.728 (active)
same,normalized growth,"locus YDL040C, strain nat1, stronger effect = lower value",0.96 (inactive)
same,normalized growth,"locus YDL074C, strain BRE1, stronger effect = lower value",0.514 (active)
same,normalized growth,"locus YDL101C, strain DUN1, stronger effect = lower value",0.899 (inactive)
same,normalized growth,"locus YDL134C, strain PPH21, stronger effect = lower value",0.799 (active)
same,normalized growth,"locus YDL185W, strain tfp1, stronger effect = lower value",0.961 (inactive)
same,normalized growth,"locus YDL192W, strain arf1, stronger effect = lower value",0.502 (active)
same,normalized growth,"locus YDR001C, strain nth1, stronger effect = lower value",0.965 (inactive)
same,normalized growth,"locus YDR069C, strain doa4, stronger effect = lower value",1.01 (inactive)
same,normalized growth,"locus YDR101C, strain arx1, stronger effect = lower value",0.811 (active)
same,normalized growth,"locus YDR137W, strain rgp1, stronger effect = lower value",0.578 (active)
same,normalized growth,"locus YDR150W, strain NUM1, stronger effect = lower value",0.944 (inactive)
same,normalized growth,"locus YDR159W, strain sac3, stronger effect = lower value",0.746 (active)
same,normalized growth,"locus YDR162C, strain NBP2, stronger effect = lower value",0.405 (active)
same,normalized growth,"locus YDR195W, strain ref2",0.953 (inactive)
same,normalized growth,"locus YDR297W, strain sur2, stronger effect = lower value",0.915 (active)
same,normalized growth,"locus YDR318W, strain mcm21, stronger effect = lower value",0.7 (active)
same,normalized growth,"locus YDR334W, strain swr1, stronger effect = lower value",1 (inactive)
same,normalized growth,"locus YDR335W, strain msn5, stronger effect = lower value",0.872 (active)
same,normalized growth,"locus YDR388W, stronger effect = lower value",0.936 (inactive)
same,normalized growth,"locus YDR392W, strain spt3, stronger effect = lower value",0.239 (active)
same,normalized growth,"locus YDR502C, strain sam2, stronger effect = lower value",0.757 (active)
same,normalized growth,"locus YEL003W, strain gim4, stronger effect = lower value",0.842 (active)
same,normalized growth,"locus YEL037C, strain rad23, stronger effect = lower value",0.966 (inactive)
same,normalized growth,"locus YEL061C, strain CIN8 (second series), stronger effect = lower value",0.893 (active)
same,normalized growth,"locus YEL061C, strain CIN8, stronger effect = lower value",0.825 (active)
same,normalized growth,"locus YER015W, strain faa2, stronger effect = lower value",0.86 (active)
same,normalized growth,"locus YER016W, strain bim1, stronger effect = lower value",0.957 (inactive)
same,normalized growth,"locus YER110C, stronger effect = lower value",0.875 (active)
same,normalized growth,"locus YER111C, strain swi4, stronger effect = lower value",0.939 (inactive)
same,normalized growth,"locus YER155C, strain BEM2 (second series), stronger effect = lower value",0.686 (active)
same,normalized growth,"locus YER155C, strain BEM2, stronger effect = lower value",0.676 (active)
same,normalized growth,"locus YER167W, strain BCK2, stronger effect = lower value",0.653 (active)
same,normalized growth,"locus YFR010W, strain ubp6, stronger effect = lower value",0.974 (inactive)
same,normalized growth,"locus YGL078C, strain dbp3, stronger effect = lower value",0.783 (active)
same,normalized growth,"locus YGL086W, strain mad1, stronger effect = lower value",0.75 (active)
same,normalized growth,"locus YGL167C, strain pmr1, stronger effect = lower value",0.965 (inactive)
same,normalized growth,"locus YGL173C, strain kem1, stronger effect = lower value",0.885 (active)
same,normalized growth,"locus YGL227W, strain vid30, stronger effect = lower value",0.903 (active)
same,normalized growth,"locus YGL240W, strain doc1, stronger effect = lower value",0.855 (active)
same,normalized growth,"locus YGL248W, strain PDE1, stronger effect = lower value",0.844 (active)
same,normalized growth,"locus YGL253W, strain hxk2, stronger effect = lower value",0.786 (active)
same,normalized growth,"locus YGR078C, strain PAC10, stronger effect = lower value",0.659 (active)
same,normalized growth,"locus YGR135W, strain pre9, stronger effect = lower value",0.731 (active)
same,normalized growth,"locus YGR229C, strain SMI1, stronger effect = lower value",0.407 (active)
same,normalized growth,"locus YGR252W, strain gcn5, stronger effect = lower value",0.47 (active)
same,normalized growth,"locus YHR013C, strain ard1, stronger effect = lower value",1.04 (inactive)
same,normalized growth,"locus YHR027C, strain rpn1, stronger effect = lower value",0.977 (inactive)
same,normalized growth,"locus YHR030C, strain SLT2, stronger effect = lower value",0.36 (active) and 0.884 (inactive)
same,normalized growth,"locus YHR079C, strain IRE1 (second series), stronger effect = lower value",0.787 (active)
same,normalized growth,"locus YHR079C, strain IRE1, stronger effect = lower value",0.872 (inactive)
same,normalized growth,"locus YHR094C, strain hxt1, stronger effect = lower value",0.951 (inactive)
same,normalized growth,"locus YHR129C, strain ARP1, stronger effect = lower value",0.753 (active)
same,normalized growth,"locus YHR142W, strain chs7, stronger effect = lower value",0.628 (active)
same,normalized growth,"locus YHR200W, strain rpn10, stronger effect = lower value",0.817 (active)
same,normalized growth,"locus YIL066C, strain RNR3, stronger effect = lower value",0.625 (active)
same,normalized growth,"locus YIL073C, strain SPO22, stronger effect = lower value",0.727 (inactive)
same,normalized growth,"locus YIL125W, strain kgd1, stronger effect = lower value",0.822 (active)
same,normalized growth,"locus YIR030C, strain dcg1, stronger effect = lower value",0.902 (active)
same,normalized growth,"locus YJL092W, strain hpr5, stronger effect = lower value",0.934 (inactive)
same,normalized growth,"locus YJL095W, strain BCK1 (second series), stronger effect = lower value",0.833 (active)
same,normalized growth,"locus YJL095W, strain BCK1, stronger effect = lower value",0.363 (active) and 0.882 (active)
same,normalized growth,"locus YJL115W, strain asf1, stronger effect = lower value",0.987 (inactive)
same,normalized growth,"locus YJL129C, strain trk1, stronger effect = lower value",0.804 (active)
same,normalized growth,"locus YJL134W, strain LCB3, stronger effect = lower value",0.989 (inactive)
same,normalized growth,"locus YJL154C, strain vps35, stronger effect = lower value",0.986 (inactive)
same,normalized growth,"locus YJL164C, strain tpk1, stronger effect = lower value",0.812 (active)
same,normalized growth,"locus YJL166W, strain qcr8, stronger effect = lower value",0.775 (active)
same,normalized growth,"locus YJL168C, strain set2, stronger effect = lower value",0.943 (inactive)
same,normalized growth,"locus YJL187C, strain SWE1 (second series), stronger effect = lower value",0.818 (active)
same,normalized growth,"locus YJL187C, strain SWE1, stronger effect = lower value",0.898 (active)
same,normalized growth,"locus YJR043C, strain POL32, stronger effect = lower value",0.698 (active)
same,normalized growth,"locus YJR066W, strain TOR1, stronger effect = lower value",0.907 (inactive)

# — PubChem BioAssay AID1159580 (chemical genetic matrix, 2015)
